CD40 NFkB inh: CD40 pathway inhibition in BL2 cells; inhibition, % at 10 µM; BL2 NF-kB luciferase reporter, CD40L-induced, 4 h; 0.94% of 83,000 active;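 active = mean inhibition of at least 50% with a set share of replicates also reaching that level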;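 also: 0% = neutral control wells and 100% = IKK inhibitor VII at 50 µM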
Starred values were filed as active, the others as inactive; i = inactive; [ ] = another dose, or the depositor's remark. Many of the other results were omitted from the sample, so hits are more common in it than they were.

SMILES	CD40 NFkB inh
COCC(=O)N1[C@H](C#N)[C@H](c2ccc(C#Cc3ccccc3F)cc2)[C@@H]1CO	-40[25 µM]
Cc1nc2c(cc1C(=O)N/N=C/c1ccc([N+](=O)[O-])cc1)c(=O)n(C)c(=O)n2C	-4
CCOc1ccc(S(=O)(=O)N2CCCC(C(=O)NCc3ccccn3)C2)cc1Cl (centres undefined)	-1
COc1ccc(CN2[C@H](CO)[C@H]3c4ccccc4N(C(=O)Nc4ccccc4)C[C@H]32)cc1	1
CCC(=O)N1CC[C@@H]2[C@H]1c1cc(C#Cc3cccnc3)ccc1N[C@@H]2CO	-17[25 µM]
c1ccc(-c2ccccc2OCCOCCN2CCCCC2)cc1	7
Cc1ccc(-n2ccnc(SCC(=O)NC3CCCC3)c2=O)cc1Cl	3
CSc1nsc(SC)c1C(N)=O	78*
COc1ccc2c3c(n(C)c2c1)[C@@H](CO)N(C(=O)c1ccc(F)cc1)CC31CN(C(=O)Nc2ccc(F)cc2)C1	0[25 µM]
COc1ccc(-c2ccc3c(c2)[C@@H]2[C@@H](CCN2C(=O)C2CCC2)[C@H](CO)N3C)cc1	58*
Cc1cc(C(F)(F)F)n(-c2nc(C(=O)NNS(=O)(=O)c3ccccc3)cs2)n1	3
COc1ccc2occ(C(C)=O)c2c1	12
COCCn1c(-c2ccc(C#N)cc2)nc2c1c(=O)[nH]c(=O)n2Cc1ccccc1	7
COc1ccc(-c2ccc([C@H]3[C@@H](C#N)N(C(=O)c4cccc(F)c4)[C@H]3CO)cc2)cc1	57*[25 µM]
Cc1ccc(S(=O)(=O)NC2=NCN(CCOC(=O)c3ccccc3)CN2)cc1	18
COc1ccc(CNC(=O)C[C@@H]2CC[C@@H](NC(=O)Nc3ccc4c(c3)OCO4)[C@@H](CO)O2)cc1	-7
Cc1ccc(S(=O)(=O)N2CCCC2C(=O)NCCc2nc3ccccc3[nH]2)cc1 (centres undefined)	9
O=[N+]([O-])c1ccc(Sc2ccncn2)c([N+](=O)[O-])c1	103*
O=C(Nc1ccccc1F)N1CCCCN2[C@H](CO)[C@H](c3ccc(/C=C/c4ccccc4)cc3)[C@@H]2C1	14[25 µM]
Cc1ccc(-c2csc(NC(=O)c3c(C)noc3C)n2)cc1	5
O=C(NNC(=S)NCc1ccccc1)c1ccc(Br)o1	-13
O=C(COC(=O)COc1ccc(Cl)cc1)NCCCc1ccccc1	6
C[C@H]1CCCCO[C@@H](CN(C)Cc2ccc(C(F)(F)F)cc2)[C@@H](C)CN([C@@H](C)CO)C(=O)c2cc(NC(=O)Nc3cccc4ccccc34)ccc2O1	18[25 µM]
Cc1sc2ncnc(N3CCC(C(=O)NNC(=O)COc4cccc(C(F)(F)F)c4)CC3)c2c1C	25
COc1ccc(C(=O)NCCN(C)C)c2nc3ccccc3cc12	i
SMILES	CD40 NFkB inh
Cc1ccc(F)cc1C(=O)N1CCC1(C)C(=O)O (centres undefined)	3
O=C(NCCC1CCCCN1S(=O)(=O)c1ccccc1)C(=O)NCc1ccco1 (centres undefined)	1
Cc1ccc(CC(=O)Nc2ncc([N+](=O)[O-])s2)cc1	-47
NC1=C(Cl)C(=O)c2ccc(S(N)(=O)=O)cc2C1=O	60*
O=[N+]([O-])c1ccc2ncnc(Nc3ccc4c(c3)OCCO4)c2c1	36*
O=C(Cn1c(=O)n(CC(=O)NCc2ccccc2)c2ccccc21)NCc1ccccc1	2
O=C1C(=Cc2ccccc2[N+](=O)[O-])Cc2ccccc21	50*
O=C(Nc1ccc2c(c1)OCO2)C1CCN(Cc2cc3c(cc2O)OCO3)CC1	-7
CC(C)N(Cc1ccccc1)C(=O)COC(=O)c1cnc(Cl)c(Cl)c1	61*
COc1ccc2oc(-c3ccncc3)cc(=O)c2c1	-49
Nc1cnc(Br)cc1Br	9
CN1C(=O)c2cc(NC(=O)c3cccc(F)c3)ccc2OC[C@@H]2O[C@@H](CC(=O)NCc3ccccc3Cl)CC[C@H]21	43[25 µM]
O=C(c1cccc(C(F)(F)F)c1)N1CCCC1	4
COc1ccc2c3c(n(C)c2c1)[C@@H](CO)N(C(=O)Nc1ccc(F)cc1)CC31CN(Cc2ccccc2F)C1	58*[25 µM]
Cc1cc(NC(=O)NC(C(F)(F)F)C(F)(F)F)no1	4
N#C[C@H]1[C@@H](c2ccc(C#Cc3ccccc3F)cc2)[C@H](CO)N1C(=O)C1CCC1	-1
Cc1cccc2sc(N(CCN3CCOCC3)C(=O)CCS(=O)(=O)c3ccccc3)nc12	1
COc1ccccc1C(=O)Nc1ccc2c(c1)C(=O)N(C)[C@H]1CC[C@H](CC(=O)Nc3cccc(C(C)C)c3)O[C@@H]1CO2	57*[25 µM]
O=C(Nc1ccc(F)cc1)N1CCCCN2[C@@H](CO)[C@@H](c3ccc(C#CC4CC4)cc3)[C@@H]2C1	-5[25 µM]
CCC(C)n1c(SC(C)C#N)nc2ccccc2c1=O (centres undefined)	-10
C[n+]1c(-c2ccccc2)cc2c(=Cc3ccc([N+](=O)[O-])cc3)c3ccccc3n21	110*
C[C@]12CC[C@H](O)CC1=CCC1C2CC[C@@]2(C)C1CC[C@@H]2NC(=O)[C@@H](N)Cc1ccccc1 (some centres undefined)	10
COc1ccc(NC(=O)COC(=O)Cc2c[nH]c3ccccc23)cc1Cl	-3
